Screening results from PubChem.
aSyn UTR act = Activators via SNCA 5'UTR binding, MLPCN; alpha-synuclein 5'UTR reporter, activators screen; activity score, % (tested at 7.5 µM), hits read low; hit rate 7.1% among 300,000; AID 1814; in the data active means activity score below about -60%
Each line names hits and unclear results; the compound was inactive in the other large screens. Not all results are given here.

O=C(Nc1ccccn1)c1ccc(Cl)c(S(=O)(=O)N2CCCCCC2)c1	aSyn UTR act -81
N=c1ccn(CC(=O)c2ccc(-c3ccccc3)cc2)cc1	none
CCCN1CCC(=O)N([C@H](CSc2ccccc2)c2ccccc2)CC1	aSyn UTR act -72.1
O=C(CCc1nc2ccccc2s1)OCC(=O)c1ccccc1	aSyn UTR act -99.9
COc1ccc(NCc2nc3ccccc3n2CCOc2ccc(C)cc2)cc1	aSyn UTR act -114
C=CS(=O)(=O)c1ccc(Oc2ccc(S(=O)(=O)C=C)cc2)cc1	aSyn UTR act -108.2
CCc1ccc(-c2ccc(SCc3ccccn3)nn2)cc1	aSyn UTR act -143
COc1ccc(CNc2nc3ccccc3s2)cc1OC	aSyn UTR act -140.5
Cc1ccnc(NC(=O)c2sc3ccccc3c2Cl)c1	none
CCn1nc(C)c(/C=N/NC(=O)c2c[nH]c3ccccc23)c1C	aSyn UTR act -175
COc1cccc(-c2nnc(SCc3cccnc3)o2)c1	aSyn UTR act -164
COc1cccc(C(=O)O/N=C(\N)c2ccc([N+](=O)[O-])cc2)c1	aSyn UTR act -163.9
Cc1cccc(C(=O)Nc2nc3ccc(S(C)(=O)=O)cc3s2)c1	aSyn UTR act -281
COc1cc(C(=O)N/N=C(\C)c2ccccn2)cc(OC)c1OC	none
c1ccc2[nH]c(SCC3CCCCO3)nc2c1 (configuration not stated)	aSyn UTR act -76
O=C(Nc1ccc(F)cc1)Nc1cccnc1Cl	aSyn UTR act -81
Cc1csc(NC(=O)c2ccc(COc3ccccc3)o2)n1	aSyn UTR act -136.3
CC(C)N1C(=O)/C(=C/c2nc3ccccc3c(=O)n2-c2ccccc2)c2ccccc21	aSyn UTR act -66
COc1cccc(CCc2nc3ccccc3c(=O)n2N)c1	aSyn UTR act -68
CC1CCCCN1C(=O)CSc1nnc(-c2ccccc2F)o1 (configuration not stated)	aSyn UTR act -84
COc1ccc(-c2nc3ncccn3c2Br)cc1	aSyn UTR act -148
CC(/C=N/NC(=O)c1cccnc1)=C\c1ccccc1	aSyn UTR act -124
COc1cccc(C(=O)Nc2nc3c(s2)CN(C)CC3)c1	aSyn UTR act -85
CCN(CC)c1ccc(/C=N/NC(=O)OC(C)(C)C)cc1	aSyn UTR act -153
Cc1cccc(/C=N/N2CCN(c3ccccc3)CC2)c1	aSyn UTR act -139.5
Cc1ccc(C(=O)Nc2ccccc2C(=O)Nc2ccccn2)cc1Cl	aSyn UTR act -70.4
Cc1ccc(NC(=O)c2ccccc2NC(=O)c2cccs2)cc1	aSyn UTR act -80.1
Cc1ccc(-c2nn(-c3ccccc3)cc2CO)cc1	aSyn UTR act -104
Brc1csc(/C=N/Nc2nc3ccccc3s2)c1	aSyn UTR act -274.6
Cc1cc(O)c(C)c(O)c1/C=N/NC(=O)c1cccnc1	none
COc1ccc(-c2csc(-c3cccs3)n2)c(OC)c1	aSyn UTR act -126
CCOc1ccc(C(=O)OCC(=O)c2c(N)n(C)c(=O)n(C)c2=O)cc1OCC	aSyn UTR act -118
CC(=O)Nc1ccc(N=Nc2ccc(O)cc2)cc1	aSyn UTR act -87
CC(C)C(=O)Nc1ccc(NC(=O)c2cccc(F)c2)cn1	aSyn UTR act -148
O=C(Nc1cccc(Cl)c1)c1ccc(OC(=S)N2CCOCC2)cc1	aSyn UTR act -182
CCOC(=O)N1CCc2c(sc(NC(=O)C3COc4ccccc4O3)c2C(N)=O)C1 (configuration not stated)	aSyn UTR act -108.9
c1ccc2c(c1)CSc1ccccc1N2	none
O=[N+]([O-])c1ccccc1CSc1nc2ccccc2o1	aSyn UTR act -193
CCOc1ccc(C(=O)CCCC(=O)c2ccc(OCC)cc2)cc1	aSyn UTR act -82
O=C(Nc1nccs1)c1ccc(-c2cccc([N+](=O)[O-])c2)o1	aSyn UTR act -175
Cc1ccc(NC(=O)Nc2cccs2)cc1	aSyn UTR act -130.1
COc1cccc(Cn2c(NCc3cccnc3)nc3c2c(=O)n(C)c(=O)n3C)c1	none
CSCCNC(=O)c1ccc2nc(C3CCCCC3)oc2c1	aSyn UTR act -67
CN(C)c1ccc(N/C=C/C(=O)C(C)(C)C)cc1	aSyn UTR act -78
COc1ccc(NC(=O)c2cnn(-c3ccccc3)c2C)cc1	aSyn UTR act -62.0
CCOC(=O)N1CCN(C(=O)c2nc3ccccc3s2)CC1	aSyn UTR act -92.7
Cc1cc(C)c(NC(=O)CC(=O)c2ccccc2)c(Cl)c1	aSyn UTR act -93
CC(C)OCCCNC(=S)NNC(=O)c1ccc(Cl)c(Cl)c1	aSyn UTR act -87
CCn1c(-c2ccccc2)csc1=Nc1ccc(O)cc1	aSyn UTR act -139
O=c1c(N2CCCCC2)coc2ccccc12	aSyn UTR act -86.2
Cc1ccc(/C(N)=N/OC(=O)c2cccs2)cc1	aSyn UTR act -124.4
OCCn1c(-c2ccc3c(c2)OCO3)csc1=Nc1ccccc1	aSyn UTR act -97
O=C(N/N=C/c1ccc2c(c1)OCO2)c1cccc2ccccc12	aSyn UTR act -109.2
CCN(CC)Cc1ccc(NC(=O)c2sc3cc(Cl)ccc3c2Cl)cc1	none
CC1(C)CC(=O)c2sc(N3CCCCC3)nc2C1	aSyn UTR act -90.6
O=c1oc2ccccc2cc1-c1nc2c(s1)CCCC2	none
